Laboratory results reported in PubChem BioAssay AID1851 (National Center for Advancing Translational Sciences (NCATS), 2009).
Screen size: about 16,000 compounds; about 5,800 (36%) were called active. Not shown: some 23% with an inconclusive outcome. The list shows a part of the results. Where a structure was tested more than once in an assay, its records may differ in their call. Values without a mark were called inactive. The call rests on the fitted dose curve; in most records, active means well fitted curve in the direction sought with a large enough effect; inconclusive means small, poorly fitted or top-dose-only effect, or effect the other way; inactive means no such curve, though single readings can be large or run the other way.

Each molecule was assayed against Cytochrome P450 2C19 (Homo sapiens) (UniProt P33261) (assay: Cytochrome panel assay with activity outcomes). Conditions: recombinant CYP, pro-luciferin dealkylation, luminescence, p450-cyp2c19; series mostly up to 57.1 µM; activity, negative = inhibition: at the top concentration.
Sequence of Cytochrome P450 2C19 (Homo sapiens) (P33261 whole entry, looked up): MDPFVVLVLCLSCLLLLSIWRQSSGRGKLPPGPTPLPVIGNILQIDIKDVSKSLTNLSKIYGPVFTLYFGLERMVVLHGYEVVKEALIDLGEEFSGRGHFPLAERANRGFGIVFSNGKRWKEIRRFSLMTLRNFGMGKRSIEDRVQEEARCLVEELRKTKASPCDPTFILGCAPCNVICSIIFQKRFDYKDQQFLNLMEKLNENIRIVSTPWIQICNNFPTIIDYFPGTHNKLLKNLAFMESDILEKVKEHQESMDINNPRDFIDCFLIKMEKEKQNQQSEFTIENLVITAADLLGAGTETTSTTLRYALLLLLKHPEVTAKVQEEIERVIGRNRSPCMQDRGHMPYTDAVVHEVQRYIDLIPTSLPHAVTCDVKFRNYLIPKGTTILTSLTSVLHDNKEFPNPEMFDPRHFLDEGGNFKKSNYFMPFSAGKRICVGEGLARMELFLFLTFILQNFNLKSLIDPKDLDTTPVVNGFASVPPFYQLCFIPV
On the % scale 0 is the no-effect control and ±100 the full control effect.

Structure (SMILES) | AC50 | activity, negative = inhibition
COc1ccc(/C=C/C(=O)NCc2cn(C)nc2C)cc1COc1ccc(Br)cc1 | 3.98 µM (active) | 
O=C(N=NC(=O)c1ccc2c(O)n(C3CCCCC3)c(O)c2c1)c1cccnc1 | inactive | 
COc1cc(-c2nnc(SCC3(c4ccccc4)OCCO3)o2)cc(OC)c1OC | 1.12 µM (active) | 
COc1cccc(/C=N/NC(=O)c2cc(-c3cccn3C)n[nH]2)c1 | 15.8 µM (active) | 
COC(=O)N1CCC[C@@]2(CCN(C(=O)Nc3cccc(C#N)c3)C2)C1 |  | -28.2%
COc1ccc(C(=O)N2CCC3(CC2)CCN(c2ncccn2)CC3)cc1 |  | -25.9%
CCn1c(C)cc(/C=C2\SC(=O)N(CC(=O)Nc3ccc(C)c(C)c3)C2=O)c1C | 1.12 µM (active) | 
C=CCNc1oc(/C=C/c2ccccc2)nc1C#N | 4.47 µM (active) | 
Cc1ccc(NNS(=O)(=O)c2ccc(C)cc2)cc1 | 7.08 µM (active) | 
COc1cc2c(cc1OC)C(C(=O)Nc1cccc(C)n1)C(c1cccnc1)N(C)C2=O (stereo not given) | 0.251 µM (active) | 
C[C@@H]1CC[C@H]2C(=O)N3[C@@H](CC[C@@H](C)[C@@H]3c3ccc(Br)cc3)C(=O)N2[C@@H]1c1ccc(Br)cc1 |  | -27.6% [at 11.4 µM]
[O-][N+](CCO)(CCO)c1ncnc2nc[nH]c12 |  | 41% [at 11.4 µM]
CCc1cc2c(nc1CC)CCN(CC/C(C)=N/O[C@@H]1O[C@H](COC(C)=O)[C@H](OC(C)=O)[C@H](OC(C)=O)[C@H]1OC(C)=O)C2 |  | 6.45% [at 11.4 µM]
CC(C)Cn1cnc2c(SCc3ccc(Cl)cc3Cl)nc(N)nc21 | 2 µM (active) | 
COc1c(NC(C)=O)c2ccccc2c2ccccc12 |  | 4.06% [at 11.4 µM]
CC(C)(CO)[C@H](O)C(=O)NCCCO |  | -17.6% [at 25.6 µM]
CN(C(=O)c1c(O)c2ccccc2n(C)c1=O)c1ccccc1 |  | -26.4%
COCCNc1ccnc(-c2ccccc2C(F)(F)F)n1 | 10 µM (active) | 
O=C1NCCN1Cc1ccccc1F | 20 µM (active) | 
COc1cccc(-c2ccc3ncnc(NC4CCNCC4)c3c2)c1 | 6.31 µM (active) | 
CN(C)c1nc(-c2ccccc2C(F)(F)F)nc2ccccc12 |  | -29.3%
COC(=O)C/C=C\[C@H](C)[C@@H](OC)c1ccccc1Br |  | -6.61% [at 11.4 µM]
OC[C@@H]1O[C@@H](n2cnc3c(SCc4ccccc4)ncnc32)[C@@H](O)[C@H]1O |  | 1.35% [at 11.4 µM]
COC(=O)[C@H](CCSC)NC(=O)C/C=C\[C@@H](C)CO |  | 35.2% [at 11.4 µM]
COC(=O)Cn1cnc(=O)c(C#N)c1/C=C/N(C)C |  | -16.4%
